# Values joined by “and” are separate entries in the source; they are usually repeats but may differ in a detail not shown here. Identical values can stand only once. Results filed as inconclusive are left out. A call without a number means that no potency is given here. Active and inactive are the calls of the source. Calls follow the shape of the dose curve; as a rule, active = well fitted inhibition curve with a large enough effect; inconclusive = small, poorly fitted or top-dose-only effect; inactive = flat fitted curve, though single readings scatter.
# Key:
# [1] = qHTS profiling for inhibitors of Plasmodium falciparum proliferation (AID 504749); also: potency is read from the fitted curve at half-maximal effect; as to all read-outs here: nearly all actives have a fitted effect of over 60% in size; details: P. falciparum in erythrocytes, SYBR Green DNA, 72 h; for activity, negative = inhibition: at 28.7 µM (top of the series)
# How it was run: (§1)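 In a 72 h erythrocytic culture (37 C, humidified, 5% CO2) at 2.5% hematocrit and 0.3% starting parasitemia, compounds were tested; SYBR Green I in detergent lysis buffer stained parasite DNA overnight.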
# [2] = tested on: 3D7; test: as above; details: P. falciparum in erythrocytes, SYBR Green DNA, 72 h; series mostly up to 28.7 µM
# How it was run: as §1
# [3] = tested on: 7G8; test: as above; details: P. falciparum in erythrocytes, SYBR Green DNA, 72 h; series mostly up to 28.7 µM
# How it was run: as §1
# [4] = tested on: AA1029; test: as above; details: P. falciparum in erythrocytes, SYBR Green DNA, 72 h; series mostly up to 28.7 µM
# How it was run: as §1
# [5] = tested on: AS120; test: as above; details: P. falciparum in erythrocytes, SYBR Green DNA, 72 h; series mostly up to 28.7 µM
# How it was run: as §1
# [6] = tested on: ATS189; test: as above; details: P. falciparum in erythrocytes, SYBR Green DNA, 72 h; series mostly up to 28.7 µM
# How it was run: as §1
# [7] = tested on: ATS95; test: as above; details: P. falciparum in erythrocytes, SYBR Green DNA, 72 h; series mostly up to 28.7 µM
# How it was run: as §1
# [8] = tested on: C2A; test: as above; details: P. falciparum in erythrocytes, SYBR Green DNA, 72 h; series mostly up to 28.7 µM
# How it was run: as §1
# [9] = tested on: CP185; test: as above; details: P. falciparum in erythrocytes, SYBR Green DNA, 72 h; series mostly up to 28.7 µM
# How it was run: as §1
# [10] = tested on: CP191; test: as above; details: P. falciparum in erythrocytes, SYBR Green DNA, 72 h; series mostly up to 28.7 µM
# How it was run: as §1
# [11] = tested on: CP192; test: as above; details: P. falciparum in erythrocytes, SYBR Green DNA, 72 h; series mostly up to 28.7 µM
# How it was run: as §1
# [12] = tested on: CP194; test: as above; details: P. falciparum in erythrocytes, SYBR Green DNA, 72 h; series mostly up to 28.7 µM
# How it was run: as §1
# [13] = qHTS for identification of novel therapeutic agents for treatment of microphthalmiaassociated transcription factor (MiT) renal cell carcinoma (RCC) (AID 1963991); details: CellTiter-Glo, 48 h, stronger effect = lower value
# How it was run: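 Three TFE3-fusion RCC cell lines (UOK109, UOK124, UOK145), 500 cells/well, were exposed to the 1912-compound MIPE 4.0 library for 48 hours at 37 C. Viability was read by CellTiter-Glo luminescence, normalised to DMSO (100%) and empty wells (0%), with 11-concentration curve fits.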
# [14] = TFE3-RCC UOK109 viability, measured here: UOK109 Z-AUC
# [15] = TFE3-RCC viability, measured here: UOK124 Z-AUC
# [16] = TFE3-RCC viability, measured here: UOK145 Z-AUC
SMILES,"activity, negative = inhibition ([1]; parasite line A)","activity, negative = inhibition ([1]; parasite line B)",Potency [2],Potency [3],Potency [4],Potency [5],Potency [6],Potency [7],Potency [8],Potency [9],Potency [10],Potency [11],Potency [12],Potency ([1]; parasite line A),Potency ([1]; parasite line B),"z-score [13, 14]","z-score [13, 15]","z-score [13, 16]"
CC[N+]1(C)CCCC(OC(=O)C(O)(c2ccccc2)c2ccccc2)C1 (centres undefined),-4.88% (inactive),2.86% (inactive),inactive,inactive,inactive,inactive,inactive,inactive,inactive,inactive,inactive,inactive,inactive,,,,,
CCC(COC(=O)c1cc(OC)c(OC)c(OC)c1)(c1ccccc1)N(C)C (centres undefined),-11.1% (inactive),-13.8% (inactive),inactive,inactive,inactive,inactive,inactive,inactive,inactive,inactive,inactive,inactive,inactive,,,,,
Nc1ccncc1,15.2% (inactive),1.68% (inactive),inactive,inactive,inactive,inactive,inactive,inactive,inactive,inactive,inactive,inactive,inactive,,,,,
COc1ccc(C(CN(C)C)C2(O)CCCCC2)cc1 (centres undefined),4.2% (inactive),-12.5% (inactive),inactive,inactive,inactive,inactive,inactive,inactive,inactive,inactive,inactive,inactive,,,,,,
Oc1ccccc1-c1ccccc1,-2.25% (inactive),-2.09% (inactive),inactive,inactive,inactive,inactive,inactive,inactive,inactive,inactive,inactive,inactive,inactive,,,,,
CCOC(=O)C1(c2ccccc2)CCN(CCC(C#N)(c2ccccc2)c2ccccc2)CC1,,,2.51 µM (active),2.24 µM (active),3.16 µM (active),2.24 µM (active),3.55 µM (active),3.55 µM (active),3.55 µM (active),3.16 µM (active),3.16 µM (active),4.78 µM (active),,2.51 µM (active),3.16 µM (active),,,
NCCc1cc(O)c(O)cc1O,7.16% (inactive),11.4% (inactive),inactive,inactive,inactive,inactive,inactive,inactive,inactive,inactive,inactive,inactive,inactive,,,,,
CCOP(=S)(OCC)Oc1cc(C)nc(C(C)C)n1,5.69% (inactive),9.55% (inactive),inactive,inactive,inactive,inactive,inactive,inactive,inactive,inactive,inactive,inactive,inactive,,,,,
CC1=C2C[C@@H]3[C@@H](CC=C4C[C@@H](O)CC[C@@]43C)[C@@H]2CC[C@]12O[C@H]1C[C@H](C)CN[C@H]1[C@H]2C,,,,,,,,,,,,,,,,0.302,-0.274,0.235
O=C(O)c1ccc2[nH]cc(CCCCN3CC=C(c4ccccc4)CC3)c2c1,5.66% (inactive),0.723% (inactive),inactive,inactive,inactive,inactive,inactive,inactive,inactive,inactive,inactive,inactive,inactive,,,,,
Oc1cccc2cccnc12,4.36% (inactive),-11.6% (inactive),inactive,inactive,inactive,inactive,inactive,inactive,inactive,inactive,inactive,inactive,inactive,,,,,
CCCC1CCCCN1 (centres undefined),5.52% (inactive),3.92% (inactive),inactive,inactive,inactive,inactive,inactive,inactive,inactive,inactive,inactive,inactive,inactive,,,,,
OCCOc1ccccc1,10.1% (inactive),6.31% (inactive),inactive,inactive,inactive,inactive,inactive,inactive,inactive,inactive,inactive,inactive,inactive,,,,,
CN(C)CCc1ccc(O)cc1,-8.4% (inactive),2.47% (inactive),inactive,inactive,inactive,inactive,inactive,inactive,inactive,inactive,inactive,inactive,inactive,,,2.07,0.378,0.923
CC(C)=CC1C(C(=O)OCc2cccc(Oc3ccccc3)c2)C1(C)C (centres undefined),-11.7% (inactive),-17.5% (inactive),inactive,12.6 µM (active),inactive,inactive,inactive,inactive,inactive,inactive,inactive,inactive,inactive,,,,,
CC1OC(C)OC(C)O1 (centres undefined),8.9% (inactive) and 17.9% (inactive),12.4% (inactive) and 13.9% (inactive),inactive,inactive,inactive,inactive,inactive,inactive,inactive,inactive,inactive,inactive,inactive,,,,,

# From PubChem BioAssay (NCATS)
